Experimental data reported in ChEMBL document CHEMBL4513216, “Probing the Open Global Health Chemical Diversity Library for Multistage-Active Starting Points for Next-Generation Antimalarials” (ACS Infect Dis, 2020).
In all, about 68,000 compounds went through this assay and about 2,700 (4%) showed an effect of 50% or more. The sample holds strong results, similar compounds and a random draw of the others, so the mix is not that of the screen.

system: Plasmodium berghei; assay: Screen against P. berghei liver stage (PbLuc), transformed with Luciferase, at 2uM; format: functional, HepG2; conditions: tested at 2 uM

Row | SMILES | INHIBITION
1 | Cn1cnnc1S(=O)(=O)C1CCN(C(=O)c2cccs2)CC1 | 25.55%
2 | Cc1n[nH]c(C)c1CCCN(C)Cc1c[nH]nc1-c1ccc(F)cc1 | -87.47%
3 | CN1CC2(CCN(Cc3ncc[nH]3)CC2)CC1=O | 73.62%
4 | NC(=O)c1cc2c(nc1CC1CCCCO1)CCC2 (stereo not drawn) | 38.83%
5 | Cc1cc(CN2CCC(c3cc(Cc4ccccc4)n[nH]3)CC2)[nH]n1 | -3.32%
6 | O=C(c1ccncc1F)N1CCc2onc(COc3cccnc3)c2C1 | 54.89%
7 | CCCS(=O)(=O)N1CCC2(CC1)CN(CC1CCOC1)c1ccccc12 (stereo not drawn) | 27.67%
8 | CC(C)NC(=O)C1CCc2nnc(CNC(=O)c3cccnc3)n21 (stereo not drawn) | 37.62%
9 | CN(CCCNC(=O)c1cccc(OCC(N)=O)c1)CC(F)(F)F | -163.17%
10 | COC(=O)c1cc(C(=O)N2CCN(C)CC2)n(-c2ccccc2)n1 | 15.4%
11 | COc1cccc(-c2cc(NCCO)nc3[nH]ccc23)n1 | 0.51%
12 | COc1ccc(S(=O)(=O)NCCn2cnc(C)cc2=O)cc1C | 11.94%
13 | Cc1cc(C)n(C2CN(Cc3noc(-c4ccccc4)n3)C2)n1 | 1.34%
14 | Nc1cccnc1N1CCN(c2ccccc2)CC1 | -43.35%
15 | c1ccc(-c2noc(C3CCN(CCCn4cncn4)CC3)n2)cc1 | 57.75%
16 | Cc1ccc(CN2CCC[C@@H]3CN(C(=O)c4ccco4)C[C@@H]32)o1 | 50.17%
17 | COCc1ncc(-c2nccn2CCn2cnnc2)cn1 | -0.15%
18 | COCCS(=O)(=O)NC(C)c1cccc(C)c1C (stereo not drawn) | 16.38%
19 | O=C(c1ccnnc1)N1CCN2C[C@H](OCc3ccccn3)C[C@H]2C1 | 26.94%
20 | CN(C)C(=O)CO[C@H]1CO[C@@]2(CCN(Cc3ccsc3)C2)C1 | -9.99%
21 | c1ccc(-c2nc(CCNC3CCOC4(CCOCC4)C3)no2)cc1 (stereo not drawn) | 58.53%
22 | CN(C)c1ncccc1CNc1cc(N2CCCC2CO)ncn1 (stereo not drawn) | -1.02%
23 | NC(=O)C1CCN(C(=O)c2cccn2Cc2cccs2)C1 (stereo not drawn) | -8.9%
24 | O=C1NC2(CCN(Cc3nccs3)CC2)CC1c1ccncc1 (stereo not drawn) | 53.54%
25 | CCOc1ccccc1CCNC(=O)NCC(O)c1cccs1 (stereo not drawn) | -23.79%

Row | SMILES | INHIBITION
26 | Cc1cn[nH]c1C1COCCN1C(=O)c1ccc2[nH]nnc2c1 (stereo not drawn) | 37.33%
27 | Cn1cnc(S(=O)(=O)N2CCO[C@H]3[C@@H](OCC4CC4)CC[C@@H]32)c1 | -6.83%
28 | Cc1noc(C)c1-c1ccc(C2CCCN2C(=O)c2ccncn2)nc1 (stereo not drawn) | 5.15%
29 | O=C(NCCN1CCCCC1)c1scnc1Cl | -9.66%
30 | Cc1n[nH]c(=O)c2c(NC(=O)CN3CCC(O)CC3)oc(C)c12 | 5.72%
31 | CCc1ncc(C(=O)N2CCN(c3cnn(C)c(=O)c3)CC2)cn1 | 24.36%
32 | CN1CCOC(CNCC(=O)NCCc2ccc(F)cc2)C1 (stereo not drawn) | -8.14%
33 | O=C(NCCN1CCOC1=O)c1ccc2sccc2c1 | 61.27%
34 | O=C(NC1CC1)c1cc(C2CCCN(Cc3ccccn3)C2)no1 (stereo not drawn) | -15.37%
35 | Cc1cc(N2CCC(O)(CN(C)C(=O)CCCN)C2)c2cnccc2n1 (stereo not drawn) | -14.93%
36 | Cc1cccc(-c2ccc(C(=O)NCC3CCOC3)c(=O)[nH]2)c1 (stereo not drawn) | 17.39%
37 | Cc1cc2c(cc1Cl)C=CC1(CCN(CC(=O)N3CCOCC3)CC1)O2 | -4.78%
38 | COCc1ncc(CN2CCC3(CCC(=O)N(CC(C)O)C3)CC2)cn1 (stereo not drawn) | -40.15%
39 | COc1ccccc1CN1C[C@@H](F)[C@@H](OCc2nc3ccccc3[nH]2)C1 | -6.21%
40 | COCCC(=O)N1CC[C@@H](N(C)C)[C@@H]1Cc1ccccc1 | 2.71%
41 | Cc1cnc(CNCc2cnc(-c3ccccc3C)s2)cn1 | 58.53%
42 | Cc1ccc(-c2cc(CN3CCc4cnc(C)nc4C3)on2)cc1 | -34.82%
43 | O=C(c1ccccn1)N1C[C@@H]2OCC(=O)N(CC3CCCCC3)[C@@H]2C1 | 56.16%
44 | O=C(c1ccc(-n2cnnc2)cc1Cl)N1CCCC2(CCNC2)C1 (stereo not drawn) | 57.75%
45 | CN(Cc1ccc(Cl)c(Cl)c1)C(=O)CNC(N)=O | 32.81%
46 | COc1ccc(CN2CCC(O)(CN3CCCCC3)C2)c(C)c1 (stereo not drawn) | -1.21%
47 | Cc1cccc(-c2nc(CN3CCCC3Cn3cc(C)cn3)no2)c1 (stereo not drawn) | 1.36%
48 | CCOc1ccc(C(=O)NCCCNc2ncccn2)cc1 | 50.59%
49 | COc1cc(C(=O)NS(=O)(=O)c2cccc(C#N)c2)cc(OC)c1Br | 41.76%
50 | CC1=CCN(S(=O)(=O)c2cccc(C(=O)N3CCCN(C)CC3)c2)CC1 | 23.17%

Row | SMILES | INHIBITION
51 | O=S1(=O)COCCN1Cc1ccc(F)c(F)c1 | 22.52%
52 | CC(=O)NCCc1cc(N2CCN(C(C)=O)CC2)nc(C2CC2)n1 | 51.61%
53 | COCCc1noc(CN2CCOC(Cn3nc(C)cc3C)C2)n1 (stereo not drawn) | -85.26%
54 | COc1ccc(F)cc1S(=O)(=O)N1CCC(OC)CC1 | 28.55%
55 | COc1ccc(-n2nnnc2C(C)(C)Nc2ccc(C)cc2C)cc1 | 57%
56 | CCc1nnc2n1CCN(C(=O)C(C)Oc1ccc(C#N)cc1)C2 (stereo not drawn) | 10.77%
57 | c1ccc(COC[C@@H]2CCC[C@]23CN(Cc2nccs2)CCO3)nc1 | 17.24%
58 | Cc1cc(C)nc(N2CCC(CNC(=O)c3cnccn3)CC2)n1 | 95.75%
59 | CC[C@@H](CO)Nc1nccc(-c2c[nH]c3cc(C(=O)OC)ccc23)n1 | 17.01%
60 | Nc1nccc(N2CCC(c3cc(Cc4ccccc4)n[nH]3)CC2)n1 | 56.33%
61 | Cc1ccccc1C(=O)N1C[C@@H]2C(CN(C)CCc3ccccn3)[C@@H]2C1 (stereo partly drawn) | 56.21%
62 | COc1cccc(-c2cc(NCCN(C)C)nc3[nH]ccc23)n1 | 0.51%
63 | CCOc1cc(CNC(=O)c2cnn(CC)c2C(F)(F)F)ccn1 | -61.54%
64 | c1ccc(C[C@H]2CN(Cc3nccs3)CC[C@@H]2OCC2CC2)cc1 | 41.79%
65 | CN1C[C@@H](N)C[C@H]1c1nc(-c2ccc3c(c2)OCO3)no1 | 28.2%
66 | COc1ccc(NC(=O)C2CC2)cc1OCc1cccnc1 | 21.24%
67 | Cc1ccc(-n2nnc(C(=O)NC(C)C)c2C2CC2)cc1 | 82.5%
68 | COc1cccc(C(O)CN2CCN(C(=O)c3ccsc3)CC2)c1 (stereo not drawn) | 38.49%
69 | CN(C)S(=O)(=O)N1CCC(c2nnc(C(F)(F)F)o2)CC1 | 14.97%
70 | CC1(C)CN(CC(F)(F)F)CCN1CC(=O)NC1CCCC1 | 37.42%
71 | Fc1ccc(C(CNc2ccncn2)N2CCCC2)cc1 (stereo not drawn) | 30.93%
72 | O=C1CC2(CCN(c3nncs3)C2)CN1c1ccccc1 (stereo not drawn) | -5.44%
73 | COCCc1noc(CN(C)C2CCCN(c3cccnn3)C2)n1 (stereo not drawn) | 1.07%
